Assay results published in ChEMBL document CHEMBL3433997, “St. Jude Leishmania screening dataset” (2016).

Assays:
Assay type in all cases: functional
[1] = biological target: Solute carrier family 2, facilitated glucose transporter member 1 (Homo sapiens) (UniProt P11166); experiment: ST_JUDE_LEISH: Cytotoxicity at 2uM final concentration against transgenic Leishmania Mexicana promastigotes LmGLUT1 that are glucose transport deficient and complemented with the human glucose transporter GLUT1. Activity is measured by DNA content using SYBR green in vitro
[2] = biological target: Hexose transporter 1 (Plasmodium falciparum) (UniProt O97467); experiment: ST_JUDE_LEISH: Cytotoxicity at 2uM final concentration against transgenic Leishmania Mexicana promastigotes LmPfHT that are glucose transport deficient and complemented with the Plasmodium falciparum hexose transporter. Activity is measured by DNA content using SYBR green in vitro
[3] = biological target: Glucose transporter (Leishmania mexicana) (UniProt O61059); experiment: ST_JUDE_LEISH: Cytotoxicity at 2uM final concentration against transgenic Leishmania Mexicana promastigotes LmGT2 that are glucose transport deficient and complemented with the L. Mexicana glucose transporter 2. Activity is measured by DNA content using SYBR green in vitro

Solute carrier family 2, facilitated glucose transporter member 1 (Homo sapiens), sequence (P11166 whole entry): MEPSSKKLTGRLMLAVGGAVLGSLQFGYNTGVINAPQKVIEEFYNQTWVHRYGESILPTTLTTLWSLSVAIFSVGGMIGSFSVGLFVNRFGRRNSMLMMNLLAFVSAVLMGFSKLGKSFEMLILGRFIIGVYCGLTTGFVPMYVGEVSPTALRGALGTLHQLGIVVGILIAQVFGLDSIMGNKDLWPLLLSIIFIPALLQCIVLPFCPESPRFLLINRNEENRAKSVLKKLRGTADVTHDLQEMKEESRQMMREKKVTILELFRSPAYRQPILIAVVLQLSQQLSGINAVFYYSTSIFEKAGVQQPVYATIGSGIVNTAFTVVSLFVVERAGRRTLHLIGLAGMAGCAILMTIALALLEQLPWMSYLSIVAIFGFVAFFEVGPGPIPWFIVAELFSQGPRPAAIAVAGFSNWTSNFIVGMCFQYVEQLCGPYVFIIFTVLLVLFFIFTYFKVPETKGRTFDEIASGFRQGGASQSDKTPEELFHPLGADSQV

SMILES	inhibition [1] [%]	inhibition [2] [%]	inhibition [3] [%]
Clc1ccc(OCc2ccccc2)c(-c2nc(-c3nc4ncc(Br)cc4[nH]3)cs2)c1	4.08	4.1	1.99
CN1CCN(c2ccc(Nc3nc(N)c4ccn(C5CCC5)c4n3)cc2)CC1	4.19	4.27	2.97
CC(=O)Nc1ccc(C(=O)Nc2ccc(-c3cccc(-c4nc5cc(F)ccc5[nH]4)c3)cc2)cn1	0.13	1.66	-4.38
O=C(Nc1cccc(CN2CCCN(Cc3ccc(O)cc3)CC2)c1)c1cccc(F)c1	10.8	10.4	9.62
CCCOc1ccccc1-c1nc2[nH]c3c(c2c(=O)[nH]1)CCN(C)C3	-1.19	-0.54	-1.12
O=C(Nc1ccc(Cn2nc(Cl)c(N3CCNCC3)cc2=O)cc1)Nc1ccc(-c2ccccc2)cc1	14	9.91	11.4
Cc1cc(Cl)c(Cl)cc1NC(=O)Nc1cccc(C(F)(F)F)c1	1.27	-0.59	-0.28
COc1ccccc1-c1cccc2c(NC(=O)Nc3ccc4nccc(N5CCN(C)CC5)c4c3)ccnc12	1.85	2.74	2.18
O=C(/C=C/c1ccc(F)cc1)NC1CCC(CCN2CCc3ccccc3CC2)CC1 (stereo not drawn)	7.03	5.64	2.76
COc1cc(CNCCCCCCNCc2cc(OC)cc3ccccc23)c2ccccc2c1	10.8	11.7	10.4
COc1cc(NC2CCCC(NCc3cn(S(=O)(=O)c4ccccc4)c4ccccc34)C2)nc2ccccc12 (stereo not drawn)	1.09	2.28	2.67
Cc1cc2nc(-c3cccc(C(=O)NC4CCN(Cc5ccccc5)CC4)c3)[nH]c2cc1C	1.16	1.99	1.84
COc1ccc2ncc(F)c(CCN3CC[C@@H](CNCc4cc5c(cn4)OCS5)C3)c2n1	2.66	1.69	-0.48
COc1ccc(NC(=O)C2c3ccccc3C(=O)N(C3CCCC3)C2c2cccs2)cc1 (stereo not drawn)	5.7	4.78	5
COc1ccc(Cn2c(SCc3ccc(C)cc3)nc3cc(OC)c(OC)cc3c2=N)cc1Cl	-0.1	-4.17	-2.37
COc1ccc(CCNc2nc(NCCc3cnc[nH]3)nc(NCc3cccc4ccccc34)n2)cc1OC	7.46	10.1	4.1
